Test results as given in PubChem BioAssay (EPA / NIEHS).
Active and inactive are the calls of the source. Rule for the calls: active = hit-call score of the fitted dose curve at least 0.9, where 1 is the maximum; inactive = score below 0.9.

Experiments:
Conditions in all cases: mRNA level, 48 h; actives raise or lower the signal
[1] = read-out: Broad substrate specificity ATP-binding cassette transporter ABCG2 (Homo sapiens) (UniProt Q9UNQ0); assay: LTEA_HepaRG_ABCG2: Life Technologies and Expression Analysis (LTEA) Assay for ABC Transporter (ABCG2) using HepaRG (AID 2283465)
In short: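 Differentiated HepaRG cells in serum-free induction medium were exposed for 48 h, in duplicate, to eight half-log concentrations up to 100 uM in 0.5% DMSO. ABCG2 mRNA was measured by TaqMan qRT-PCR, normalized to ACTB, GAPDH and POLR2A, and fitted bidirectionally versus DMSO.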

[2] = read-out: ATP-citrate lyase (ACLY), ACLY (gene 47); assay: LTEA_HepaRG_ACLY: Life Technologies and Expression Analysis (LTEA) Assay for ATP-citrate lyase (ACLY) using HepaRG (AID 2283466)
In short: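 Differentiated human HepaRG cells in serum-free induction medium exposed 48 h, in duplicate, to eight half-log concentrations from 100 uM top in 0.5% DMSO; ACLY mRNA measured by qRT-PCR, normalized to ACTB, GAPDH, POLR2A, fitted bidirectionally versus DMSO.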

[3] = read-out: Peroxisomal acyl-coenzyme A oxidase 1 (ACOX1) gene, ACOX1 (gene 51); assay: LTEA_HepaRG_ACOX1: Life Technologies and Expression Analysis (LTEA) Assay for Peroxisomal acyl-coenzyme A oxidase 1 (ACOX1) gene using HepaRG (AID 2283467)
In short: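 Differentiated human HepaRG cells were exposed in duplicate for 48 h in serum-free induction medium to eight half-log concentrations up to 100 uM in 0.5% DMSO. ACOX1 mRNA was then quantified by TaqMan qRT-PCR, normalized to ACTB, GAPDH and POLR2A.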

[4] = read-out: Alkaline Phosphatase, Placental (ALPP) gene, ALPP (gene 250); assay: LTEA_HepaRG_ALPP: Life Technologies and Expression Analysis (LTEA) Assay for Alkaline Phosphatase, Placental (ALPP) gene using HepaRG (AID 2283468)
In short: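 HepaRG cells plated 48 h, then exposed in duplicate for 48 h in serum-free induction medium to 8-point half-log series from 100 uM in 0.5% DMSO. ALPP mRNA by TaqMan qRT-PCR, normalized to ACTB/GAPDH/POLR2A; bidirectional fit versus DMSO.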

[5] = read-out: Bcl-2 (BAD) gene, BAD (gene 572); assay: LTEA_HepaRG_BAD: Life Technologies and Expression Analysis (LTEA) Assay for Bcl-2 (BAD) gene using HepaRG (AID 2283469)
In short: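 Differentiated human HepaRG cells in serum-free induction medium were exposed in duplicate for 48 h to eight concentrations (top 100 uM, half-log steps, 0.5% DMSO). BAD mRNA was quantified by qRT-PCR normalised to ACTB, GAPDH and POLR2A, with bidirectional fitting versus DMSO.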

[6] = read-out: Bcl-2 (BAX) gene, BAX (gene 581); assay: LTEA_HepaRG_BAX: Life Technologies and Expression Analysis (LTEA) Assay for Bcl-2 (BAX) gene using HepaRG (AID 2283470)
In short: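 Differentiated HepaRG cells exposed 48 h in serum-free induction medium, eight half-log concentrations from 100 uM, in duplicate, 0.5% DMSO vehicle. BAX mRNA by TaqMan qRT-PCR, normalised to ACTB, GAPDH and POLR2A.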

[7] = read-out: adenosine kinase (ADK) gene, ADK (gene 132); assay: LTEA_HepaRG_ADK: Life Technologies and Expression Analysis (LTEA) Assay for adenosine kinase (ADK) gene using HepaRG (AID 2283471)
In short: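 Read-out is ADK transcript level measured by qRT-PCR and normalised to three housekeeping genes. Cells are human HepaRG, dosed for 48 h at up to 100 uM in 0.5% DMSO. Gain or loss of signal is fitted against DMSO controls.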

[8] = read-out: Alpha-fetoprotein (AFP) gene, AFP (gene 174); assay: LTEA_HepaRG_AFP: Life Technologies and Expression Analysis (LTEA) Assay for Alpha-fetoprotein (AFP) gene using HepaRG (AID 2283472)
In short: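 Differentiated human HepaRG cells exposed 48 h in serum-free induction medium, 8-point half-log series from 100 uM in 0.5% DMSO, duplicate. AFP mRNA by qRT-PCR, normalized to ACTB, GAPDH, POLR2A; bidirectional fit vs DMSO.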

BCL2L11 (gene 10018) = assay: LTEA_HepaRG_BCL2L11: Life Technologies and Expression Analysis (LTEA) Assay for Bcl-2 (BCL2L11) gene using HepaRG (AID 2283473)
In short: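 Differentiated human HepaRG cells were exposed 48 h in serum-free induction medium to eight half-log concentrations up to 100 uM in 0.5% DMSO, in duplicate. BCL2L11 mRNA was quantified by TaqMan qRT-PCR, normalized to ACTB, GAPDH and POLR2A; induction or repression fitted versus DMSO.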

[9] = read-out: Apolipoprotein A-V (APOA5) gene, APOA5 (gene 116519); assay: LTEA_HepaRG_APOA5: Life Technologies and Expression Analysis (LTEA) Assay for Apolipoprotein A-V (APOA5) gene using HepaRG (AID 2283474)
In short: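 Differentiated HepaRG cells in serum-free induction medium, exposed 48 h in duplicate to eight half-log concentrations topping at 100 uM (0.5% DMSO). APOA5 mRNA by Fluidigm TaqMan qRT-PCR, normalized to ACTB, GAPDH and POLR2A; bidirectional fit versus DMSO.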

[10] = read-out: Apoptosis regulator Bcl-2 (Homo sapiens) (UniProt P10415); assay: LTEA_HepaRG_BCL2: Life Technologies and Expression Analysis (LTEA) Assay for Bcl-2 gene using HepaRG (AID 2283475)
In short: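 Differentiated human HepaRG cells in serum-free induction medium exposed 48 h, in duplicate, to 8-point half-log series from 100 uM in 0.5% DMSO. BCL2 mRNA by qRT-PCR (TaqMan/Fluidigm), normalized to ACTB, GAPDH, POLR2A; bidirectional fit against DMSO.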

[11] = read-out: Bcl-2 (BID) gene, BID (gene 637); assay: LTEA_HepaRG_BID: Life Technologies and Expression Analysis (LTEA) Assay for Bcl-2 (BID) gene using HepaRG (AID 2283476)
In short: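 Gene expression by qRT-PCR in HepaRG cells after 48 h exposure, duplicate wells, eight half-log concentrations topping at 100 uM in 0.5% DMSO. Normalized to ACTB, GAPDH, POLR2A; bidirectional fitting relative to DMSO.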

Caspase-3 (Homo sapiens) = Caspase-3 (Homo sapiens) (UniProt P42574); assay: LTEA_HepaRG_CASP3: Life Technologies and Expression Analysis (LTEA) Assay for cysteine-aspartic acid protease (CASP3) using HepaRG (AID 2283477)
In short: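 Differentiated HepaRG cells, plated 48 h, were treated in duplicate in serum-free induction medium for 48 h with eight half-log concentrations up to 100 uM in 0.5% DMSO. CASP3 mRNA measured by qRT-PCR, normalized to ACTB, GAPDH, POLR2A.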

[12] = read-out: Cytochrome P450 (CYP24A1), CYP24A1 (gene 1591); assay: LTEA_HepaRG_CYP24A1: Life Technologies and Expression Analysis (LTEA) Assay for Cytochrome P450 (CYP24A1) using HepaRG (AID 2283478)
In short: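 HepaRG cells plated 48 h, then exposed in duplicate in serum-free induction medium for 48 h to 8-point half-log series from 100 uM in 0.5% DMSO. CYP24A1 mRNA by Fluidigm qRT-PCR, normalized to ACTB, GAPDH, POLR2A; bidirectional fit versus DMSO.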

[13] = read-out: cysteine-aspartic acid protease (CASP8), CASP8 (gene 841); assay: LTEA_HepaRG_CASP8: Life Technologies and Expression Analysis (LTEA) Assay for cysteine-aspartic acid protease (CASP8) using HepaRG (AID 2283480)
In short: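 Differentiated human HepaRG cells, plated 48 h then switched to serum-free induction medium, were exposed in duplicate for 48 h to 8 half-log concentrations up to 100 uM in 0.5% DMSO. CASP8 mRNA was quantified by qRT-PCR, normalized to ACTB/GAPDH/POLR2A.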

[14] = read-out: Cytochrome P450 (CYP2B6), CYP2B6 (gene 1555); assay: LTEA_HepaRG_CYP2B6: Life Technologies and Expression Analysis (LTEA) Assay for Cytochrome P450 (CYP2B6) using HepaRG (AID 2283481)
In short: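 Differentiated human HepaRG cells in serum-free induction medium, dosed in duplicate for 48 h over 8 half-log concentrations topping at 100 uM (0.5% DMSO). CYP2B6 mRNA measured by TaqMan qRT-PCR, normalized to ACTB, GAPDH, POLR2A; bidirectional fit versus DMSO.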

[15] = read-out: Cytochrome P450 2C19 (Homo sapiens) (UniProt P33261); assay: LTEA_HepaRG_CYP2C19: Life Technologies and Expression Analysis (LTEA) Assay for CYP2C19 using HepaRG (AID 2283482)
In short: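 Differentiated HepaRG cells in serum-free induction medium exposed 48 h in duplicate, 8 concentrations from 100 uM by half-log steps in 0.5% DMSO. CYP2C19 mRNA measured by TaqMan qRT-PCR, normalized to ACTB, GAPDH, POLR2A. Bidirectional fit versus DMSO.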

CYP2C8 (gene 1558) = assay: LTEA_HepaRG_CYP2C8: Life Technologies and Expression Analysis (LTEA) Assay for CYP2C8 using HepaRG (AID 2283483)
In short: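 Differentiated human HepaRG cells were exposed for 48 h in serum-free induction medium to eight half-log concentrations up to 100 uM in 0.5% DMSO, in duplicate. CYP2C8 mRNA was measured by TaqMan qRT-PCR, normalized to ACTB, GAPDH and POLR2A, and fitted bidirectionally against DMSO.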

Measured: AC50

Chain of Apoptosis regulator Bcl-2 (Homo sapiens) (P10415 whole entry, looked up): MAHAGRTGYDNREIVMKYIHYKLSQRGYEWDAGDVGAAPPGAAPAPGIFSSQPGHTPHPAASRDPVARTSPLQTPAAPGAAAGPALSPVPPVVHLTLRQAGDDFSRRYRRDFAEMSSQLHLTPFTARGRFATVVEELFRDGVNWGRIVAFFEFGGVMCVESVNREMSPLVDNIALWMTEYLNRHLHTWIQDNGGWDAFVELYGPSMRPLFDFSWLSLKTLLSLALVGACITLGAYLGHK
Chain of Cytochrome P450 2C19 (Homo sapiens) (P33261 whole entry, looked up): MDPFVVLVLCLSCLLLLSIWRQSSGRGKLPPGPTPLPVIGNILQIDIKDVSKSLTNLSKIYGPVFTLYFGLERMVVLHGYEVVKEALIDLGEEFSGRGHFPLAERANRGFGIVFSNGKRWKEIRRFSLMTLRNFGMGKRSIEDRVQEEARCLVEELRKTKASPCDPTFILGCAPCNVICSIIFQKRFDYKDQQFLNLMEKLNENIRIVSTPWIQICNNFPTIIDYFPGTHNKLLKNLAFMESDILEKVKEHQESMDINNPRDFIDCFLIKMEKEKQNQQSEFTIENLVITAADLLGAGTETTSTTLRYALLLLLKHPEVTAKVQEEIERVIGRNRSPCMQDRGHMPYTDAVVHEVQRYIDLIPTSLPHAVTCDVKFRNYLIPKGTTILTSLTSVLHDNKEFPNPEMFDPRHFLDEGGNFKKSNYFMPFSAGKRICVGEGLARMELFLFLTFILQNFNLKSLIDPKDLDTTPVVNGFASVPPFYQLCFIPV
Chain of Broad substrate specificity ATP-binding cassette transporter ABCG2 (Homo sapiens) (Q9UNQ0 whole entry, looked up): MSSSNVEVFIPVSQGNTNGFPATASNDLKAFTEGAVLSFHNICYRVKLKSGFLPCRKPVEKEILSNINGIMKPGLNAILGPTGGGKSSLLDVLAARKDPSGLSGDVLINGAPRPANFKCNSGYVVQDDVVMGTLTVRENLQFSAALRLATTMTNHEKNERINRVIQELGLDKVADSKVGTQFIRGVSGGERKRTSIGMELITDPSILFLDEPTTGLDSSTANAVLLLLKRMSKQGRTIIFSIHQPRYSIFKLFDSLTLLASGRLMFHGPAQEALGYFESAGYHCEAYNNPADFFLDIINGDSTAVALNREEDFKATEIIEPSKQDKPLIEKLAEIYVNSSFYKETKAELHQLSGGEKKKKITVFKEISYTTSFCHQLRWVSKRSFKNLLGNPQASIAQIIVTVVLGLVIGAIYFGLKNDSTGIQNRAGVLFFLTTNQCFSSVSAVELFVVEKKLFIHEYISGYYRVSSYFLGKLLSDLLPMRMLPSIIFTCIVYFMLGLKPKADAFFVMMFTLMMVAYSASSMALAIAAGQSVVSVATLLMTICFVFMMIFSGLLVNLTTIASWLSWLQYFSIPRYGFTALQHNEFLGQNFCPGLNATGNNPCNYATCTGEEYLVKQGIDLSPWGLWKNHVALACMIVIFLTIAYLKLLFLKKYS
Chain of Caspase-3 (Homo sapiens) (P42574 whole entry, looked up): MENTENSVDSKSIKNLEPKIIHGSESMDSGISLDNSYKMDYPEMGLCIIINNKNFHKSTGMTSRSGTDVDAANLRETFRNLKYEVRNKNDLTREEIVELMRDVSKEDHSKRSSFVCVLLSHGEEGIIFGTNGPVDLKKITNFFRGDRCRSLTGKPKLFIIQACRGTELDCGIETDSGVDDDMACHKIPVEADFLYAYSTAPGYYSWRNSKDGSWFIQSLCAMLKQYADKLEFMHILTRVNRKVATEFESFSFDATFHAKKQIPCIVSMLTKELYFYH

CCCCOC(=O)c1ccc(O)cc1
inactive: all assays above

CC/C(=C(/CC)c1ccc(O)cc1)c1ccc(O)cc1
inactive: [5] | [6] | [8] | [10] | [12] | CYP2C8 (gene 1558)
active: [1] 50 µM | [2] 50 µM | [3] 93.1 µM | [7] 94.1 µM | BCL2L11 (gene 10018) 88.8 µM | [9] 50 µM | Caspase-3 (Homo sapiens) 93 µM | [13] 93.2 µM | [14] 82.4 µM

Oc1ccccc1
not listed: [4] | [11]
inactive: all other assays above

Cc1cc2c(cc1C(F)(F)F)N(C(=O)Nc1ccc(Oc3cccnc3C)nc1)CC2
inactive: [2] | [5] | [6] | [10] | Caspase-3 (Homo sapiens) | [12] | [15] | CYP2C8 (gene 1558)
active: [1] 11 µM | [3] 46 µM | [4] 15.8 µM | [7] 82.4 µM | [8] 19.9 µM | BCL2L11 (gene 10018) 81.3 µM | [9] 78 µM | [11] 75 µM | [13] 73.6 µM | [14] 12.2 µM
